Screening results deposited in PubChem by Broad Institute.
C diff HTS: C. difficile growth inhibition; 86,000 compounds, 0.25% hits; growth activity, negative = inhibition, % at 16 µg/mL (by protocol); Clostridium difficile clinical isolate growth, OD600, 24 h; active compounds read low;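 active = mean growth activity at or below -80% and every replicate also at or below -80%; inconclusive = mean at or below -80% but some replicate above -80%; inactive = mean growth activity above -80%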;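 note: 0% = DMSO wells and -100% = levofloxacin 16 µg/mL wells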
T cruzi growth: blocks T. cruzi growth in NIH3T3 culture. T. cruzi beta-gal in NIH3T3, GalScreen luminescence, 90 h. inhibition, % at 8.34 µM. 77,000 compounds, 5.9% hits;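 active = mean inhibition above about 93%, with at least 55% of replicates each passing it, limit read from the data, passing the limit was not always enough; inconclusive = only one of those two conditions holds; inactive = neither condition holds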
Pf Dd2 growth: inhibitors of Plasmodium falciparum Dd2 growth; activity change, % at 10 µM; AID 1159554; P. falciparum Dd2 growth, SYBR Green, 72 h; active compounds read low; 94,000 compounds, 2.3% hits; in the data active = activity change below about -80%; inconclusive = no clear call, values can overlap the other calls
Starred values were filed as active, the others as inactive; ? = inconclusive; · = no result shown; ! = not confirmed by another sample. Sampled rows, rich in hits. Any-hit rate of the full collection: about 6.7%.

SMILES | C diff HTS | T cruzi growth | Pf Dd2 growth
C[C@@H]1CN([C@H](C)CO)C(=O)c2cc(C#CCc3ccccc3)cnc2O[C@H]1CN(C)CC1CCCC1 | 8.3 | 91.6 | -94.2*
C[C@@H]1CCCCO[C@@H](CN(C)Cc2ccccc2)[C@@H](C)CN([C@H](C)CO)C(=O)c2cc(N(C)C)ccc2O1 | 2.2 | 60.6 | 12.7
Cc1ccccc1S(=O)(=O)N(C)C[C@H]1OCc2ccccc2-c2ccccc2C(=O)N([C@@H](C)CO)C[C@H]1C | 1.3 | 91.7 | -86.6*
Cc1ccc(CN2CC(=O)N3[C@H](CO)[C@H](c4ccc(Br)cc4)[C@@H]3C2)cc1 | -3.7 | · | 24.8
COc1ccc2c3c([nH]c2c1)[C@@H](CO)N(Cc1ccc(Cl)cc1)CC31CCN(Cc2nccs2)CC1 | -4.8 | · | -88.0*
C[C@@H]1CCCCO[C@H](CN(C)Cc2ccc3c(c2)OCO3)[C@H](C)CN([C@H](C)CO)C(=O)c2cc(NS(=O)(=O)c3cn(C)cn3)ccc2O1 | -1.6 | -2.9 | -9.0
CO[C@@H]1CN(C)C(=O)c2cc(NC(=O)c3cnccn3)ccc2OC[C@H](C)N(CC2CC2)C[C@H]1C | 2.7 | · | 15.6
C[C@@H]1CN([C@@H](C)CO)C(=O)c2cccc(NC(=O)c3ccc(-c4nccs4)cc3)c2O[C@@H]1CN(C)Cc1ccc(C(=O)Nc2ccccc2N)cc1 | 2.8 | 86.6 | -94.6*
COc1cccc(C#Cc2ccc3c(c2)O[C@@H](CN(C)C)[C@@H](C)CN([C@H](C)CO)S3(=O)=O)c1 | -2.0 | -11.7 | -61.8
O=C(C[C@H]1CC[C@@H]2[C@H](COC[C@H](O)CN2S(=O)(=O)c2ccc(Cl)cc2)O1)NCc1ccc(Cl)c(Cl)c1 | · | 73.6 | -7.6
COc1ccc(S(=O)(=O)N(C)C[C@@H]2Oc3ncc(-c4ccncc4)cc3C(=O)N([C@H](C)CO)C[C@H]2C)cc1 | 2.2 | 70.0 | -60.5
CCCC(=O)Nc1ccc2c(c1)OC[C@H](C)N(C(=O)c1cccnc1)C[C@@H](C)[C@@H](OC)CN(C)C2=O | · | 12.7 | 8.9
COc1cc(CN2CC3(CN(C(=O)c4ccc5c(c4)OCO5)C3)c3c(n(C)c4cc(OC)ccc34)[C@@H]2CO)cc(OC)c1 | 4.9 | · | -70.8
C[C@@H]1CN([C@H](C)CO)C(=O)c2cccc(NC(=O)c3cnccn3)c2O[C@H]1CN(C)S(=O)(=O)c1cccs1 | -1.6 | -12.4 | -16.4
COc1ccc2c3c(n(C)c2c1)[C@@H](CO)NCC31CCN(Cc2ccccc2Cl)CC1 | 8.6 | · | -88.4*
CO[C@@H]1CN(C)C(=O)c2ccc(NC(=O)c3nc4ccccc4s3)cc2OC[C@@H](C)N(Cc2cccnc2)C[C@H]1C | 10.2 | 73.2 | -90.1*
COc1ccc2c3c([nH]c2c1)[C@H](CO)N(C(=O)c1cccc(F)c1)CC31CN(C(C)=O)C1 | -9.8 | · | 3.2
CC(C)CC#Cc1ccc2c(c1)O[C@@H](CN(C)Cc1cccc(F)c1)[C@H](C)CN([C@@H](C)CO)S2(=O)=O | 5.0 | 51.1 | -84.5*
O=C(C1CCC1)N1CCCCN2[C@H](C1)[C@H](c1ccc(C#CC3(O)CCCC3)cc1)[C@@H]2CO | -4.1 | 73.5 | 28.5
C[C@@H]1CCCCO[C@H](CN(C)C(=O)c2ccncc2)[C@@H](C)CN([C@H](C)CO)C(=O)c2cc(NC(=O)CCCCCC(=O)Nc3ccccc3N)ccc2O1 | 2.0 | 6.8 | 8.9
CCCNC(=O)N1CC2(CCN(Cc3cccc(OC)c3)CC2)c2c(n(C)c3cc(OC)ccc23)[C@@H]1CO | -3.3 | · | -88.7*
C[C@H](CO)N1C[C@H](C)[C@H](CN(C)S(=O)(=O)c2ccc(Cl)cc2)OCc2ccccc2-c2ccccc2C1=O | 0.8 | 66.7 | -84.7*
Cc1ccc(S(=O)(=O)N2C[C@@H]3N[C@H](C2)[C@@H]3c2ccc(-c3cccc(C)c3)cc2)cc1 | 1.3 | · | -63.3
CO[C@@H]1CN(C)C(=O)c2ccc(NC(=O)Nc3ccccc3F)cc2OC[C@@H](C)N(C)C[C@H]1C | 2.9 | · | -49.0
C[C@@H]1CN([C@H](C)CO)C(=O)c2cc(NC(=O)NC3CCCCC3)ccc2O[C@@H](C)CCCCO[C@@H]1CN(C)Cc1ccc(C(=O)O)cc1 | -2.3 | -31.6 | -15.8
SMILES | C diff HTS | T cruzi growth | Pf Dd2 growth
Cc1noc(C)c1NC(=O)Nc1ccc2c(c1)CC(=O)N([C@@H](C)CO)C[C@H](C)[C@@H](CN(C)S(=O)(=O)c1ccc(Cl)cc1)O2 | 7.3 | 14.8 | 11.7
C[C@H](C(=O)N(C)C[C@H]1OCc2ccccc2-c2c(n(C)c3ccccc23)C(=O)N([C@H](C)CO)C[C@@H]1C)c1ccccc1 | 25.7 | · | -50.9
CN1C(=O)c2cc(NC(=O)C3CCCC3)ccc2OC[C@H]2O[C@@H](CC(=O)NCc3ccccc3F)CC[C@H]21 | 0.8 | · | -12.9
CC(C)CC#Cc1cnc2c(c1)C(=O)N([C@@H](C)CO)C[C@@H](C)[C@H](CN(C)Cc1cncnc1)O2 | -5.9 | 12.6 | ·
COc1cccc(C(=O)Nc2ccc3c(c2)C(=O)N(C)C[C@@H](OC)[C@H](C)CN[C@H](C)CO3)c1 | · | -23.3 | 29.9
CCCNC(=O)N1CC2(CCN(C)CC2)c2c(n(C)c3cc(OC)ccc23)[C@@H]1CO | · | · | 32.5
C[C@@H]1CN([C@H](C)CO)C(=O)c2c(c3ccccc3n2C)-c2ccccc2CO[C@H]1CN(C)Cc1cccc(C(F)(F)F)c1 | 3.4 | · | -84.1*
O=S(=O)(c1ccc(F)cc1)N1C[C@@H]2N[C@H](C1)C2c1ccc(-c2ccc(F)cc2)cc1 (stereo not given in full) | 9.5 | · | -88.5*!
CCC(=O)N1CC2(CCN(Cc3ccc(Cl)cc3)CC2)c2c(n(C)c3cc(OC)ccc23)[C@H]1CO | -2.0 | · | -82.8*
O=C(c1ccccc1F)N1CC[C@H]2[C@H](CO)Nc3ccc(-c4cccc(F)c4)cc3[C@H]21 | -2.7 | 37.2 | 4.8
CO[C@@H]1CN(C)C(=O)c2ccc(NC(=O)c3nc4ccccc4s3)cc2OC[C@@H](C)N(Cc2ccncc2)C[C@H]1C | · | · | -96.8*
COc1ccc2c3c([nH]c2c1)[C@@H](CO)N(C(=O)c1ccccc1)CC31CCN(C(=O)NC(C)C)CC1 | -4.2 | · | -5.8
COc1cccc(-c2ccc3c(c2)[C@H]2[C@H](CCN2Cc2ccccc2OC)[C@H](CO)N3)c1 | -90.6* | 5.1 | -75.7
Cc1ccc(S(=O)(=O)Nc2ccc3c(c2)C(=O)N([C@@H](C)CO)C[C@H](C)[C@@H](CN(C)C(=O)Nc2cccc4ccccc24)OCCCC[C@H](C)O3)cc1 | 0.2 | 92.6 | -83.0*
C[C@H]1CN([C@@H](C)CO)C(=O)c2cccc(NC(=O)Nc3ccccc3)c2O[C@@H]1CN(C)Cc1ccc(C(F)(F)F)cc1 | 10.9 | 73.4 | -32.2
